# Data from the supplement of paper PMC11417369.
# Whole data set: some 25,000 sequences, median “ln(normalized median fluorescence intensity)” near 7.1, cut for the highest 2% near 10. For the sample, the highest values were picked, then their nearest neighbours and some sequences at random.
# Test system: PfSIP2 AP2 domain 1 (GST-tagged)
# Experiment: gcPBM binding intensity (ln(normalized median fluorescence intensity)); higher = stronger DNA binding
# In short: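 Binding intensity values are the highest Masliner-normalised natural-log median intensity among replicate spots of either probe orientation. The binding step lasted 1 h in 1× PBS with 1% milk, 0.2 mg/ml BSA, 0.5% salmon testes DNA and 0.03% Triton X-100, using GST-tagged P. falciparum DNA-binding domains expressed in E. coli on an Agilent 4 × 180k array of primer-extended double-stranded 36-bp intergenic genomic probes plus negative controls. Alexa488 anti-GST antibody and a 488 nm scan detected bound protein.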
row,Sequence,gcPBM binding intensity (ln)
1,AGTACATTTTTGTGTGTGCACTAATATTATATACTT [GTGCAC_site9568],10.3
2,TTTTGTCAACATTTTTATATTAGGTCTTGAACGATT [GTGCAC_negctrl_site72],6.9
3,AATTTAATATAATGCACACATAAAAAAAAAAAAAAA [CACACA_site123],7.42
4,TTTTTTAAATATTATTTTTATGAGTAAATATATTAT [GTGCAC_negctrl_site277],6.71
5,AATATTGCACCATTTTGTACATAATATATTCAAATA [XGTACX_site475],10.7
6,AAGAAAATATAAAATGCACACTATAAATTGTATATA [CACACA_site7928],7.84
7,ATTATGTACAAAATGGTGCAATATTATACATATATA [GTGCAC_site9468],10.4
8,CGCGCACCCAGACACACACACACACCGATATATATA [CACACA_site8687],10.6
9,TTATATTAATTTTGTTGTACTATTTGTGCATTAAAT [XGTACX_site4790],7.42
10,ATAATTAAAAATAATATATATATAATATGATATTAT [GTGCAC_negctrl_site194],6.94
11,TATGTGCACCCATATACACACACAAATACAATGATA [CACACA_site8295],12.3
12,ATATATAATTAATTTTGTACACATAAAAAAAAAAAT [XGTACX_site6647],7.25
13,TTTTTTTTTGTTATGTTGCACTTTGCCATATTATTA [GTGCAC_site9844],7.93
14,ATATATATATATATTGCACACATATAAATATATATA [CACACA_site8167],9.22
15,TTCTTAAAAGGAAAGGTGCAACTTTATCATTTTCTT,10.9
16,TATATAATAAGATATGCATGCACATGTAAAATGAAT [TGCATGCA_site499],8.94
17,TTTTTCATATGACACACACACAAAAATAATGTGGAA [CACACA_site7692],6.99
18,TTATTTATTCTATGTGCATGTTATTTTTTTTTTTCG [TGCATGCA_site262],7.6
19,ATTGTAAGGAAACACACACACATATATATGTATATA [CACACA_site676],7.07
20,GTTATATTTAAAATAGTGCAATAAAAATAATAATAT,8.42
21,CAAACAATTAAACAAACACACATATACAAGTATATA [CACACA_site8639],7
22,GAACAAATTACAAGTTGTACTTTATGTAAATTATTA [XGTACX_site5304],6.76
23,CATAAAAATGGATACACACACATAATATATATATAT [CACACA_site3619],9.01

row,Sequence,gcPBM binding intensity (ln)
1,TTTTTATTAAGACATGCATGGAAACGCACTATTTTA [TGCATGCA_site999],9.74
2,GATTTTTAAAATATCACACATAAAAAAAAAAAAAAA [CACACA_site5516],6.96
3,TAATATTTATGTTAATGTACAAAAAAACAAAACAAA [XGTACX_site301],7.09
4,ATATATAATAATTGTAGTACAATTAATAAATAAAAT [XGTACX_site3840],7.08
5,ATTATTATTATATATGCATGTAAAATATTAAAGTAC [TGCATGCA_site914],7.59
6,ATATATATATATAATAAACACACAAATAGATATAAC [CACACA_site9234],9.02
7,ATATCGTGTGCATTAACACACATTTATTTGAATAAA [CACACA_site7162],7.65
8,GGAGCACCCAGACACACACACACATATATATATATA [CACACA_site336],9.19
9,ATCTTATATCGTAGAGATTTTTTTTTTTTTTCATTT [XGTACX_negctrl_site140],6.7
10,TAAAAATATTTTCATTGTACATATATATAAATATAT [XGTACX_site1123],6.97
11,ATTAAAAAAAAAGAGCGTACAAATAATTACTTCTTT [XGTACX_site8262],6.83
12,AAAAAAAATATGAAAACACACATATATAAATAAATA [CACACA_site113],6.89
13,ATTTTTTTTTTTTTTTTTTGGTTTTCTTTAGGAGTT [CACACA_negctrl_site1258],6.9
14,AATAATAATAAAAAGGTGCTGAAATATTTTTATTAT [GTGCAC_site9763],8.38
15,ATATTATATTATTAATGTACATATATATAATTTTAA [XGTACX_site4974],7.05
16,AAATAATAAAGTATAACACACATATTTATTTATATA [CACACA_site7822],6.73
17,ATATTATATATATAGGTGCGAGTATTTTATAAATAT [GTGCAC_site9889],9.06
18,ATATATATAATAAACACACACATATACATAGATGTA [CACACA_site5841],7.49
19,TATTTTAACATTAGGTGTACATACAAAAATAAAAAT [XGTACX_site8577],7.37
20,TACGCACAAAAATATACACACACACCGATATATTTA [CACACA_site9213],7.15
21,TATATATTATGACCACCACACACCTATACACATAAC [CACACA_site8773],7.3
22,TATGTAAAAAGAGAAAAAAAAAAGAACGATAATTTC [CACACA_negctrl_site946],6.58
23,TTTTTTAGATTACATAAATATAAATATAAATATATA [GTGCAC_negctrl_site459],6.68

row,Sequence,gcPBM binding intensity (ln)
1,TTTAATTGATAATGAAGACAATTATATGCATCCAAA [TGCATGCA_negctrl_site138],6.79
2,TATATATATTAGTGTGCACACTTTTTATTTTTATCC [CACACA_site8506],8.6
3,AATATATTTTCCTGCAAACACACATATAAATGTGTA [CACACA_site532],6.96
4,TATAAATATACAAACACACATACAAACATATATATA [CACACA_site1120],7.27
5,TATATAATATAATTGACATGCAACCATTTTCGTGAA [TGCATGCA_site458],6.84
6,CTTTTATGAAACAGTGCACACATAAAAATATATACA [CACACA_site8981],11.3
7,TATATATATATATGAGTGCATATGTGTAATATAAAA,9.27
8,CTTATTGATTTAAAAAGTACATATATGTATATACAC [XGTACX_site4072],7.05
9,ATTCTATAGAAACACACACACATGCATGCACCTATA [CACACA_site107],11.7
10,TATATTACAAAAAGTACACACATAAATAAATACATA [CACACA_site975],7.17
11,ATTTATTTTAAATAAGTGCAAAATGGTTATAAATAA,8.23
12,CATACACAAGAAAATTCACACACACCCATATATATA [CACACA_site9288],7.73
13,CAAAAGGATAGGCACACACACACACCCATATATATA [CACACA_site2199],7.55
14,TATACAATATAAAATACACACGCACCCAAAAAAAAA [CACACA_site9174],10.4
15,AATATTTGCCTATGTTGTACTGACATTTTTTTAAGT [XGTACX_site6836],7.06
16,TATATATATAAATGAATGCACTTTAGAAAAAAGTAC,8.52
17,TTTTCTAAATAAATAGTGCATTTATTATATATACAT [GTGCAC_site9766],9.15
18,ATAATGTAAAAGTAAACACACACATATATATATACA [CACACA_site8793],7.06
19,AGTGCATAATATTTATGTACGTATCACATATATTTT [XGTACX_site5166],9.05
20,TATATATTAATATTTACACACATGCGCACCCATAAA [CACACA_site2410],12.1
21,TTCATTGTGTTAACGGTGCATATATTTTTTCACCGT [GTGCAC_site9464],10.3
22,AAAAAGGAAATAATAACACACATTAATAATTATAAA [CACACA_site3401],6.67
23,CACCCACCCAGACACACACACACACCCCCACCCATA [CACACA_site367],7.6

row,Sequence,gcPBM binding intensity (ln)
1,ATATCGTTATTTTTATGTACTAAAATATTTAATTAT [XGTACX_site3516],7.09
2,ATTTTTTTATTTTGTGCACACACATAAAAATATATA [CACACA_site762],9.99
3,TACATATATTTTTATACATGCATAACTTAGGACTTT [TGCATGCA_site113],7.07
4,AAATATAAGAAAAAGGTGCTTTTTTTTTTTTTTTTT [GTGCAC_site9700],8.42
5,TAATAATTTTATAAAGTGCATAAAAATAAAAATTTT,8.89
6,TTTTTCCTATTTTTAGTGCACATATAAATAAATAAA [GTGCAC_site9821],10.7
7,AACACATAATAAAATTGTACCCAACATTTCTTTTGA [XGTACX_site8061],6.96
8,ATATATATATTTATATTTATATGTAAATATCAACGT [TGCATGCA_negctrl_site32],8.59
9,TTTTTTTTTTTTTTTTGTCCGTACTGCTTTGTGTTT [XGTACX_site3687],6.99
10,ATTCCTTGGTTGTATAGTACTTTGGTTAAACATAAA [XGTACX_site6967],7.4
11,TATTAACTCAATAGCGCACACTTTTAATATTTTATA [CACACA_site4973],7.33
12,GAATTTATGAACTGTGCATGTAAAAAAAACAACAAA [TGCATGCA_site449],8.15
13,ATATATTTTTGTAGTGTGCACGTTTATATGGTGAAA,10.3
14,ATATATATGTATATAACATGCAACATTTAATAATAA [TGCATGCA_site1018],7.18
15,GTATATGAATAATATTTTATGGTAATTTTTTTTTTT [XGTACX_negctrl_site512],6.91
16,TTCTCCTAATAGTTAGTGCACTACATAACTAAGAAA,10.8
17,TATACCTTAATATACACACATACATATATATATATA [CACACA_site1339],9.12
18,ATGAACATTTATAAATGTACTCACATATATATATTT [XGTACX_site6692],7.02
19,TCATAATGAAAACAAGCACACATACATAAAATAAAA [CACACA_site9069],7.01
20,CAGGTGCACTATATTACACACGCTTCTTTTTTTTTA [CACACA_site2069],12.4
21,TACGTTGTATATTTTTGTACATATTGAATTACAAAA [XGTACX_site5906],6.95
22,GGCGTATGTGTATATACACACCCACGTATATAAATA [CACACA_site7489],7.08
